Assay results from the supplement of paper PMC12669032.

Experiments:
Assay in all cases: growth AUC relative to DMSO control (median of replicates) (fraction); higher = more growth (less inhibition), active = hit call of the paper
Conditions in all cases: 20 µM; 24 h;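 active = AUC reduced over 20% with Padj below 0.05 in at least 2 of 3 replicates; inactive = otherwise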
[1] = system: Akkermansia muciniphila
Outline: (§1)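 Starting at OD600 0.05, gut bacterial monocultures in mGAM were grown anaerobically at 37 °C with 20 µM compound (1% DMSO) under pierced gas-permeable seals. OD600 was read every hour for 24 h, and the lowest OD of each curve was set to 0. Area under the growth curve was normalised to the plate median of solvent-only wells, or to row and column medians on the industrial chemical plate, and the median of three biological replicates grown on separate days is given.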

[2] = system: Bacteroides caccae
Outline: as §1

[3] = system: Bacteroides clarus
Outline: as §1

[4] = system: Bacteroides dorei
Outline: as §1

[5] = system: Bacteroides stercoris
Outline: as §1

[6] = system: Bacteroides thetaiotaomicron
Outline: as §1

[7] = system: Bacteroides uniformis
Outline: as §1

[8] = system: Bifidobacterium longum subsp. longum
Outline: as §1

[9] = system: Clostridium difficile
Outline: as §1

[10] = system: Collinsella aerofaciens
Outline: as §1

[11] = system: Coprococcus comes
Outline: as §1

[12] = system: Escherichia coli ED1a
Outline: as §1

[13] = system: Escherichia coli IAI1
Outline: as §1

[14] = system: Eubacterium rectale
Outline: as §1

[15] = system: Fusobacterium nucleatum subsp. animalis
Outline: as §1

[16] = system: Lactobacillus gasseri
Outline: as §1

[17] = system: Lactobacillus paracasei
Outline: as §1

[18] = system: Odoribacter splanchnicus
Outline: as §1

[19] = system: Parabacteroides distasonis
Outline: as §1

[20] = system: Parabacteroides merdae
Outline: as §1

Measured: growth AUC

CCCCOC(=O)[C@@H](C)Oc1ccc(Oc2ccc(C(F)(F)F)cn2)cc1
inactive: [1] 0.865 | [2] 0.983 | [3] 0.932 | [4] 0.951 | [5] 0.851 | [6] 0.948 | [7] 0.918 | [8] 0.969 | [9] 0.989 | [10] 0.963 | [11] 0.961 | [12] 0.989 | [13] 0.997 | [14] 0.918 | [15] 0.789 | [16] 0.915 | [17] 0.993 | [18] 0.977 | [19] 0.844 | [20] 0.96

COC(=O)C(C)Oc1ccc(Oc2ncc(C(F)(F)F)cc2Cl)cc1 (stereo not given)
inactive: [1] 1.11 | [2] 0.968 | [3] 0.977 | [4] 0.964 | [5] 0.912 | [6] 0.992 | [7] 0.886 | [8] 1.02 | [9] 0.98 | [10] 0.954 | [11] 1.02 | [12] 0.972 | [13] 0.987 | [14] 1.05 | [15] 0.954 | [16] 0.84 | [17] 0.995 | [18] 1.03 | [19] 0.834 | [20] 0.963

CCc1cc(C(=O)O)cc(CC)c1C1C(=O)N2CCOCCN2C1=O
inactive: [1] 1.02 | [2] 1.04 | [3] 1.03 | [4] 1.05 | [5] 1.07 | [6] 0.999 | [7] 1.02 | [8] 1.04 | [9] 0.976 | [10] 1.03 | [11] 1 | [12] 1.02 | [13] 1.02 | [14] 1.01 | [15] 1.11 | [16] 1.11 | [17] 1.04 | [18] 1.13 | [19] 0.99 | [20] 1.04

O=C(O)COc1ccc(Cl)cc1CO
inactive: [1] 1.15 | [2] 0.99 | [3] 0.995 | [4] 0.721 | [5] 0.938 | [6] 0.971 | [7] 0.98 | [8] 1 | [9] 1.03 | [10] 0.96 | [11] 0.999 | [12] 0.964 | [13] 1.01 | [14] 1.05 | [15] 0.931 | [16] 0.852 | [17] 0.993 | [18] 0.96 | [19] 0.91 | [20] 0.978

CON=C(Cc1cccnc1)c1ccc(Cl)cc1Cl
inactive: [1] 1.06 | [2] 0.889 | [3] 0.971 | [4] 0.938 | [5] 1.28 | [6] 0.91 | [7] 0.921 | [8] 0.998 | [9] 1 | [10] 0.945 | [11] 0.94 | [12] 1 | [13] 0.986 | [14] 0.919 | [15] 1.03 | [16] 1.03 | [17] 1.18 | [18] 0.821 | [19] 1.04 | [20] 1.01

CCc1cccc(C)c1N(C(=O)CS(=O)(=O)[O-])C(C)COC.[Na+] (stereo not given)
inactive: [1] 1.08 | [2] 0.952 | [3] 0.987 | [4] 0.91 | [5] 0.951 | [7] 0.993 | [8] 0.954 | [9] 0.991 | [10] 0.923 | [11] 0.948 | [12] 0.954 | [13] 0.941 | [14] 1.05 | [15] 0.881 | [16] 0.91 | [17] 1.02 | [18] 0.908 | [19] 0.925 | [20] 0.941
active: [6] 0.727

CCCCC(CC)COC(=O)COc1cc(Cl)c(Cl)cc1Cl (stereo not given)
inactive: [1] 0.936 | [2] 0.97 | [3] 0.93 | [4] 0.984 | [5] 1.03 | [6] 0.987 | [7] 0.993 | [8] 0.807 | [9] 0.999 | [10] 0.948 | [11] 0.976 | [12] 0.99 | [13] 1.03 | [14] 0.903 | [15] 0.9 | [16] 1.06 | [17] 1.05 | [18] 0.998 | [19] 0.965 | [20] 0.937

Nc1ccc(S(=O)(=O)Nc2cnc3ccccc3n2)cc1
inactive: [1] 0.923 | [2] 1.01 | [3] 0.99 | [4] 1.02 | [5] 1.01 | [6] 0.946 | [7] 0.984 | [8] 1.12 | [9] 0.975 | [10] 0.982 | [11] 0.996 | [12] 1 | [13] 0.975 | [14] 0.983 | [15] 0.936 | [16] 1.03 | [17] 0.887 | [18] 1.01 | [19] 1.01 | [20] 0.97

Cc1cccc(C)c1N(CC(=O)O)C(=O)CS(=O)(=O)[O-].[Na+]
inactive: [1] 0.891 | [2] 1.01 | [3] 0.939 | [4] 0.998 | [5] 0.888 | [6] 1.01 | [7] 1 | [8] 0.938 | [9] 1.05 | [10] 0.973 | [11] 0.996 | [12] 0.973 | [13] 0.946 | [14] 0.847 | [15] 0.941 | [16] 0.987 | [17] 0.928 | [18] 1.01 | [19] 0.965 | [20] 0.997

COC(=O)c1ccccc1S(=O)(=O)NC(=O)Nc1nc(OC(F)F)cc(OC(F)F)n1
inactive: [1] 0.91 | [2] 1 | [3] 0.971 | [4] 0.997 | [5] 0.988 | [6] 0.965 | [7] 1.02 | [8] 1.03 | [9] 0.993 | [10] 0.992 | [11] 1 | [12] 1.02 | [13] 1.01 | [14] 0.964 | [15] 0.957 | [16] 1.19 | [17] 1.04 | [18] 0.99 | [19] 1.04 | [20] 1

Cc1cc(C)cc(O)c1
inactive: [1] 0.865 | [2] 1.04 | [3] 0.983 | [4] 1.01 | [5] 1 | [6] 1.01 | [7] 1 | [8] 0.906 | [9] 1.03 | [10] 1.02 | [11] 1.02 | [12] 0.953 | [13] 0.984 | [14] 0.95 | [15] 0.923 | [16] 1.01 | [17] 0.958 | [18] 0.988 | [19] 1.01 | [20] 0.988

CCOC(N)=O
inactive: [1] 1.13 | [2] 1.01 | [3] 1.02 | [4] 1.04 | [5] 1.17 | [6] 1.01 | [7] 1.01 | [8] 1.06 | [9] 1.01 | [10] 1.01 | [11] 1.03 | [12] 1.01 | [13] 1.03 | [14] 1 | [15] 1.04 | [16] 1.02 | [17] 1.02 | [18] 0.955 | [19] 1.1 | [20] 1.03

CO/N=C(/C(=O)O)c1ccccc1CO/N=C(\C)c1cccc(C(F)(F)F)c1
inactive: [1] 1 | [2] 0.913 | [3] 0.954 | [4] 0.981 | [5] 1.15 | [6] 0.795 | [7] 0.889 | [8] 0.927 | [9] 0.974 | [10] 0.936 | [11] 0.977 | [12] 0.986 | [13] 0.979 | [14] 1.07 | [15] 1.04 | [16] 0.948 | [17] 1.02 | [18] 0.775 | [19] 0.985 | [20] 0.99

COc1cc(OC)nc(NC(=O)NS(=O)(=O)N(C)S(C)(=O)=O)n1
inactive: [1] 0.951 | [2] 1.03 | [3] 1.05 | [4] 1.01 | [5] 1.06 | [6] 0.982 | [7] 0.98 | [8] 0.945 | [9] 0.907 | [10] 1.04 | [11] 1 | [12] 1.02 | [13] 1.01 | [14] 1.04 | [15] 1.01 | [16] 1.06 | [17] 1.04 | [18] 1.06 | [19] 1.01 | [20] 0.983

CCNc1nc(NC(C)(C)C)[nH]c(=O)n1
inactive: [1] 1 | [2] 0.937 | [3] 0.98 | [4] 1.01 | [5] 1.17 | [6] 0.969 | [7] 0.983 | [8] 1.03 | [9] 0.951 | [10] 0.95 | [11] 0.988 | [12] 1.02 | [13] 0.987 | [14] 1.03 | [15] 0.99 | [16] 0.899 | [17] 1.04 | [18] 0.948 | [19] 1.01 | [20] 0.994

S=C([S-])NCCNC(=S)[S-].[Mn+2]
inactive: [1] 0.999 | [2] 1.01 | [3] 1.13 | [4] 0.979 | [5] 1.1 | [6] 1.03 | [7] 0.991 | [8] 0.996 | [9] 0.977 | [10] 1 | [11] 0.998 | [12] 1.03 | [13] 1.03 | [14] 1.02 | [15] 1.04 | [16] 0.994 | [17] 1.16 | [18] 1.06 | [19] 1.02 | [20] 1.03
